Only some compounds are listed: those with a hit (about 28% of all), similar ones and a draw of the others.
CYP2C19 act = activators of human cytochrome P450 2C19; 96,000 tested, under 10 active; recombinant CYP2C19, luciferin-H EGE luminescence; stronger effect = higher value; 0 = fully inhibited enzyme, 1 = untreated enzyme; activation factor at 5 µM; AID 1025;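 active means activation factor of at least 2 at 5 µM in the primary screen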;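 further: 0 = wells with 2.5 mM tranylcypromine and 1 = vehicle-only wells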
CYP2C19 inhib = human CYP2C19 inhibition; P33261; CYP2C19 Supersomes, luciferin-H EGE luminescence, 30 min; inhibition, % at 5 µM; 96,000 compounds, 21% hits; AID 778;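 active means CYP2C19 inhibition above a set limit at 5 µM in the primary screen, cut at about 50% in these data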;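 further: plate controls were negative control wells for no effect and 2.5 mM tranylcypromine positive control for full effect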
Mac1 fbg inh = inhibitors of human CD11b/CD18 binding to fibrinogen; inhibition, % at 10 µM; K562 CD11b/CD18 adhesion to fibrinogen, ATPlite luminescence; Mn2+ added to activate the integrin; 93,000 compounds, 0.54% hits; P05107+P11215;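 active means primary inhibition of 50% or more at 10 µM, then 40% or more on retest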
Target sequence (P05107 whole entry, looked up, other chains not shown): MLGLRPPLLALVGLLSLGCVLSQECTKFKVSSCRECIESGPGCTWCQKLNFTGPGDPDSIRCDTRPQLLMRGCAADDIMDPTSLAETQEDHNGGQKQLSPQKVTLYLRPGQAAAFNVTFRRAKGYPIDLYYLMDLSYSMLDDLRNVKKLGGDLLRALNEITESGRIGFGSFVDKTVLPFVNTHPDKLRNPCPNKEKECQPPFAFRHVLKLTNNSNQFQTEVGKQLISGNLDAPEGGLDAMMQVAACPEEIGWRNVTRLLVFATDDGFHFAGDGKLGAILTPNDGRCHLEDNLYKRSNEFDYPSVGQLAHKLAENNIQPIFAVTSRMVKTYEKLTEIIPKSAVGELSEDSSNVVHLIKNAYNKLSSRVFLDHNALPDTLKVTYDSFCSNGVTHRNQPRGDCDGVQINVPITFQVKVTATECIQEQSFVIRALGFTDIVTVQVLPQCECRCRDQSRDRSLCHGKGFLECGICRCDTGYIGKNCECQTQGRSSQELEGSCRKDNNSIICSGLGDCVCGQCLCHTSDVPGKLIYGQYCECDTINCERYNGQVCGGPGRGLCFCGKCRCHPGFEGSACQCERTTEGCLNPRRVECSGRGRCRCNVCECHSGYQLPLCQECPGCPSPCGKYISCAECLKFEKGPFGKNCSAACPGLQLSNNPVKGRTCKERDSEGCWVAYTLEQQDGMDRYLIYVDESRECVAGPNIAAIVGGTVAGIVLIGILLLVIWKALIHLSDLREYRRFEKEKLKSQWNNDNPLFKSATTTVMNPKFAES
CD11b adhes enh = CD11b/CD18-fibrinogen binding enhancement. P05107+P11215. K562 CD11b/CD18 adhesion to fibrinogen, ATPlite luminescence. activation, % at 10 µM. 93,000 compounds, 0.07% hits. AID 1499;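 active means 10 µM primary screen giving 50% or more activity, confirmed by 40% or more on retest at that dose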
CYP2C9 act = activators of human CYP2C9 | AID 1024 | P11712 | 96,000 compounds, 1.4% hits | activation factor at 5 µM | recombinant CYP2C9, luciferin-H conversion, luminescence; stronger effect = higher value; factor 1 = untreated enzyme, 0 = blocked;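 active means activation factor of 2 or more for CYP2C9 at a 5 µM dose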;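 further: 0 = sulfaphenazole-blocked wells and 1 = vehicle-only wells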
CYP2C9 inhib = inhibitors of human CYP2C9 | inhibition, % at 5 µM | 96,000 compounds, 20% hits | AID 777 | CYP2C9 Supersomes, luciferin-H conversion, luminescence;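 active means blocking of liver enzyme CYP2C9 beyond about 50% at 5 µM, limit read from the data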
* = called active by the depositor; . = no result shown.

SMILES	CYP2C19 act	CYP2C19 inhib	Mac1 fbg inh	CD11b adhes enh	CYP2C9 act	CYP2C9 inhib
CC1=NN(C(=O)c2csc(C(C)C)c2)C(O)(C(F)(F)F)C1 (configuration not stated)	.	.	-6	4	.	.
CC(C)(C)OC(=O)N1CCCC(C(=O)CC#N)C1 (configuration not stated)	0.6	37	2	-1	0.3	66*
Cn1c(SCC(=O)c2ccccc2)nnc1-c1cnccn1	0.6	40	-4	-6	0.9	8
COC(=O)CSC(C(=O)Nc1ccc(C)c(C)c1)c1ccccc1 (configuration not stated)	0.1	92*	-9	-1	0.4	60*
N#CC1=C(N)Oc2n[nH]c(-c3cccs3)c2C1c1cccnc1 (configuration not stated)	0.3	70*	14	2	0.3	69*
O=C(CNC(=O)c1ccco1)Nc1ccc(S(=O)(=O)N2CCCC2)cc1	1	1	-17	-2	0.7	26
CCOCCCn1c(SCC(=O)NCc2ccco2)nc2c(sc3ccccc32)c1=O	0.7	26	56*	0	0.3	66*
CCC1SC2=NC(C)=C(C(=O)OC)C(c3ccc(C)cc3)N2C1=O (configuration not stated)	0	99*	-20	1	0.2	80*
CCCCCCCC(=O)NNC(=O)c1ccc(F)cc1	0.7	35	.	.	0.9	6
CN(C)C=NC(=O)c1ccc([N+](=O)[O-])c(CS(=O)(=O)c2ccc(Cl)cc2)c1	0.2	75*	.	.	0.4	56*
COc1ccc(C(=O)COc2nc(C)cc(C)c2C#N)cc1	0.6	44	-11	0	0.8	15
CNc1nc(Sc2ccc(C)cc2)cc(C(F)(F)F)n1	1	-1	.	.	0.9	7
Clc1ccc(NCc2nncn2-c2ccccc2)cc1	0	98*	-2	-3	0.7	26
CC1CCCCN1S(=O)(=O)c1ccc2c(c1)CCN2C(=O)C1CCC1 (configuration not stated)	0.7	26	.	.	0.6	41
C=CCNC(=O)c1onc(CSc2ccccc2)c1C(=O)O	0.9	13	.	.	0.7	31
CCCCCn1c(-c2ccco2)nc2nc3ccccc3nc21	0.9	10	-51	7	0.6	40
C/C(=N\NC(=O)CSc1nnc(C)s1)c1ccc(Cl)cc1	.	.	12	-6	.	.
Cc1ccc(N(CC(O)CN2CCOCC2)S(=O)(=O)c2ccc3ccccc3c2)cc1 (configuration not stated)	0.8	19	12	-2	0.5	52*
N#CC1=C2SCC(O)(c3ccccc3)N2C(=O)CC1c1ccccc1 (configuration not stated)	0	98*	17	-3	0	99*
Cc1ccc(SC/C(O)=C(\C#N)c2nc3ccccc3s2)cc1	0.5	54*	101*	-10	0	100*
CCOCCOCN(C#N)c1nc(OC)nc(N(C)C)n1	0.4	64*	-11	-2	1.4	-44
CSc1ccccc1NC(=O)CN(c1ccccc1)S(=O)(=O)N(C)C	0.7	27	11	-4	0.6	40
Cc1cc(NC(=O)CN2C(=O)NC3(CCC(C)CC3)C2=O)no1 (configuration not stated)	.	.	-7	-3	.	.
O=C(NCc1ccccn1)C1CC(c2ccc(F)cc2)=NO1 (configuration not stated)	0.8	20	-39	-1	1	0
Oc1c(N=Nc2ccccn2)ccc2ccccc12	0.7	31	.	.	0.6	43
CCC(=O)N/N=C(\C)CC(=O)Nc1ccc2ccccc2c1	0.9	7	11	0	1.1	-10
O=S(=O)(C(=CNc1ccccc1)S(=O)(=O)c1ccccc1)c1ccccc1	.	.	10	-3	.	.
CCN(CC)S(=O)(=O)c1ccc(N(C)Cc2cccnc2)nc1	0.2	81*	-44	4	0.3	68*

Screening results: PubChem, Sanford-Burnham Center for Chemical Genomics
